This is a sample that favours compounds with a hit; in the whole collection about 8% have one here.
MCF10A rerep: inducers of DNA re-replication in MCF 10A breast cells. Potency, µM (highest dose often 46.1 µM), for inactives: top-dose activity, positive = re-replication, actives largely listed as activators. 2.9% of 350,000 active. MCF 10A DNA re-replication, Hoechst nuclear intensity, 48 h; note: % of control where 0% means no effect; nearly all actives have a fitted effect of over 50% in size
KB-3-1 tox: kills parental KB-3-1 adenocarcinoma cells; 1.4% of 400,000 active; KB-3-1 viability, CellTiter-Glo ATP luminescence, 72 h; AID 1347075; Potency, µM (doses to about 46.1 µM), usual class: cytotoxic; note: % is set by controls: 0 for no effect and ±100 for the full control effect; nearly all actives have a fitted effect of over 60% in size
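Cells are dispensed, compounds pinned in, plates held at 37 °C for 72 h, then CellTiter-Glo is added and luminescence read after 10 minutes. Cell line: parental KB-3-1 in phenol-red-free DMEM, 10% FBS.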
KB-V1 MDR tox: KB-V1 MDR subline cytotoxicity | KB-V1 MDR cells viability, CellTiter-Glo, 72 h | 3.4% of 400,000 active | AID 1347076 | Potency, µM (series often up to 46.1 µM), usual class: cytotoxic; note: % is set by controls: 0 for no effect and ±100 for the full control effect; nearly all actives have a fitted effect of over 60% in size
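KB-V1 cells (P-gp-expressing MDR subline of KB-3-1) in phenol-red-free DMEM with 10% FBS were exposed to library compounds over a concentration series for 72 h at 37 degrees C. Viability read by CellTiter-Glo luminescence; concentration-effect curves fitted after normalization.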
SW480 rereplic: induces DNA re-replication in SW480 colon adenocarcinoma cells; SW480 DNA re-replication, Hoechst DNA content imaging, 48 h; Potency, µM (doses to about 46.1 µM), for the others: at the highest dose re-replication activation, actives largely listed as activators; 1.8% of 340,000 active; note: % of control where 0% means no effect; nearly all actives have a fitted effect of over 55% in size
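Per well, 250 cells were exposed to pinned compound for 48 hr. Nuclear DNA was visualised with Hoechst (40 min, 37 C) and total object intensity recorded by fluorescence scanning.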
HT1080NT lethal: kills 2HG-producing HT-1080-NT fibrosarcoma cells; HT-1080-NT fibrosarcoma viability, CellTiter-Glo ATP luminescence, 48 h; Potency, µM (titrated, usually from 46.1 µM), for the others: at the highest dose activity, negative = less viability, most hits filed as cytotoxic; AID 686970; 1.6% of 360,000 active;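 note: NT is the 2HG producing partner of a matched IDH1 knockdown line; 0% = DMSO-treated cells and -100% = media-only wells without cells; nearly all actives have a fitted effect of over 55% in size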
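Viability by CellTiter-Glo luminescence after 48 h compound exposure at 37C of HT-1080-NT cells (750/well, RPMI, 5% FBS). % activity scaled between DMSO wells and medium-only wells, then curve-fitted and categorized by curve class.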
HT1080 IDH1KD tx: kills HT-1080 cells with IDH1 knockdown; AID 686971; HT-1080 IDH1 knockdown viability, ATP luminescence, 48 h; 2% of 360,000 active; Potency, µM (titrated, usually from 46.1 µM), inactives show at the highest dose activity, negative = toxicity, actives largely listed as cytotoxic;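 note: 0% = DMSO wells and -100% = cell-free medium wells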
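Cytotoxicity counter-line: IDH1KD HT-1080, 48 h, CellTiter-Glo. Curves classed by r2, magnitude and activity.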
* hit, by the source's call; i = inactive; ? = inconclusive; . = no result shown; [ ] = remark or other dose. Calls come from the whole dose curve; as a rule, active = well fitted curve in the direction sought with a large enough effect; inconclusive = small, poorly fitted or top-dose-only effect, or another doubt; inactive = no such curve, though single readings can be large; an effect the other way counts as inactive or inconclusive. Potency is the fitted concentration of half-maximal effect.

SMILES	MCF10A rerep	KB-3-1 tox	KB-V1 MDR tox	SW480 rereplic	HT1080NT lethal	HT1080 IDH1KD tx
O=C(Nc1ccc(C(F)(F)F)cc1Cl)c1ccc(Cn2cc(Br)cn2)o1	13µM*	i	i	-1.8%	-3.6%	?
CC(=O)Nc1cccc(OCc2ccc(S(=O)(=O)Cc3ccccc3)cc2)c1	4.8%	i	18.4µM*	-37.6%	-1.3%	-6.7%
CCN1C(=O)C(CC(=O)Nc2cccc(C(C)=O)c2)S/C1=N\c1ccccn1 (stereo not given)	4.5%	i	i	17.3%	-6.2%	-2.4%
CCC(C)/C(C)=N/NC(=O)c1ccc(CSc2nc3ccccc3s2)cc1 (stereo not given)	?	?	23.1µM*	-4.0%	-14.5%	-13.2%
COc1cc(OC)cc(-c2nnc(SCC(=O)N3CCCc4ccccc43)o2)c1	?	i	i	5.3%	-4.2%	-2.4%
CSc1cccc(NC(=O)c2ccc3c(c2)CCCN3S(C)(=O)=O)c1	.	i	?	.	.	.
Cc1ccc2cc(CN(Cc3ccco3)C(=O)NCc3ccccc3)c(=O)[nH]c2c1C	24.5%	i	i	10.0%	-0.5%	-9.7%
COc1ccc(C(=O)NCC(c2cccs2)N2CCOCC2)cc1OC (stereo not given)	?	i	i	?	14.0%	11.2%
Cc1cccc(CSc2nc(N)c(C#N)c(-c3cccs3)c2C#N)c1	18.1%	?	11.2µM*	0.6%	-9.6%	-26.8%
CC(C)(C)c1cc(C(c2cccnc2)N2CCN(CCO)CC2)cc(C(C)(C)C)c1O (stereo not given)	1.0%	i	i	-0.7%	6.31µM*	5.01µM*
CCN(c1ccccc1)S(=O)(=O)c1ccc(Cl)c(NC(=O)CNC(C)c2ccccc2)c1 (stereo not given)	0.4%	?	16.4µM*	17.3%	-8.7%	-9.2%
Cc1ccc(C)c(N(C)C(=O)CCNC(=O)Cn2cnc3ccccc3c2=O)c1	.	i	i	.	.	.
CCc1nc2c(OCc3cc(Cl)cc(Cl)c3)cccn2c1N(C=O)Cc1ccccc1	.	?	20.6µM*	.	?	?
CC(=O)Cn1ncc(Br)c(Br)c1=O	2.06µM*	?	?	3.66µM*	10.3µM*	7.31µM*
Cc1ccc(NC(=O)COC(=O)c2ccc(NC(=O)CC#N)cc2)cc1S(=O)(=O)N1CCOCC1	-13.3%	i	i	0.1%	-10.1%	-2.0%
N/C(=C\C(=O)c1cc(Cl)ccc1O)C(Cl)(Cl)Cl	11.6µM*	?	7.31µM*	10.3µM*	8.2µM*	13µM*
COC(=O)c1sc(NC(=O)c2oc3ccccc3c2C)nc1C	0.3%	i	i	-0.7%	-1.1%	-2.3%
COc1cccc(/C=N/NC(=O)C(=O)Nc2ccccc2OC(F)(F)C(F)F)c1O	?	9.2µM*	?	?	?	?
CCn1c(-c2ccc(Cl)cc2)n[nH]c1=S	0.6%	?	10.3µM*	17.1%	?	?
CCCCCCCCCCCCCCCC[n+]1ccc(/C=C/c2c(C)[nH]c3ccccc23)cc1	.	1.3µM*	i	.	.	.
CCn1c(=O)c2sccc2n2c(CCC(=O)Nc3ccc(OC)cc3OC)nnc12	.	i	i	.	.	.
CCCCCCCCN1[C@@H](CC(=O)OC)c2cc(F)ccc2S1(=O)=O	7.8%	i	?	4.6%	6.5%	-2.6%
COc1ccccc1NC(=S)N(Cc1ccco1)Cc1cc2cc(C)c(C)cc2[nH]c1=O	2.06µM*	?	2.59µM*	5.8µM*	?	7.31µM*
COc1ccc(-c2c(-c3ccc(OC)c(C)c3O)n[nH]c2C)cc1	?	i	i	2.9%	?	18.4µM*
N=c1c2c(-c3ccccc3)c(-c3ccccc3)oc2ncn1CCN1CCOCC1	13.2%	?	?	-1.7%	?	?
SMILES	MCF10A rerep	KB-3-1 tox	KB-V1 MDR tox	SW480 rereplic	HT1080NT lethal	HT1080 IDH1KD tx
COc1ccc2oc(-c3ccc(NC(=O)c4ccc(Cl)cc4Cl)cc3)nc2c1	.	i	i	.	.	.
Cc1cc(C(F)(F)F)c(C#N)c(SCC(=O)Nc2nc3cc(Br)ccc3s2)n1	13µM*	i	?	?	-9.7%	-7.3%
O=C(N/N=C/c1cccc(O)c1)c1ccc2c(c1)OCCO2	-4.3%	i	i	-23.1%	-5.2%	-0.2%
O=[N+]([O-])c1ccc(C=Nc2cccc3ccccc23)s1	20.6µM*	?	?	6.51µM*	-23.4%	23.1µM*
C/C(=N\Nc1nc(N2CCCCC2)nc(N2CCOCC2)n1)c1ccccc1O	?	?	16.4µM*	11.6µM*	?	18.4µM*
CCOc1ccc(NC(=O)COC(=O)c2cc([N+](=O)[O-])ccc2N2CCOCC2)cc1	-13.5%	i	i	-5.3%	-0.8%	-19.6%
Cc1ccc(N2CCN(C(=O)c3cnn(-c4ccc(C)c(C)c4)c3C3CCNCC3)CC2)c(C)c1	.	?	i	.	.	.
CCOC(=O)c1cc2c(=O)n3ccccc3nc2n(C)c1=NC(=O)c1c(-c2c(F)cccc2Cl)noc1C	23.1µM*	i	i	1.3µM*	7.9%	1.9%
CCOC(=O)c1[nH]c(C)c(CCC(=O)NCc2ccccc2)c1C	.	i	i	.	.	.
COc1ccc(S(=O)(=O)N2CCOCC2)cc1NC(=O)CCCOc1ccc(Cl)cc1C	0.3%	i	i	3.7%	-8.8%	-7.8%
CCc1ccccc1NC(=O)CSc1ncc2c(n1)-c1ccccc1N(C)S2(=O)=O	.	i	i	.	.	.
CCOc1ccc(NC(=O)C2CC(=O)N(CCc3ccc(OC)c(OC)c3)C2)cc1OCC (stereo not given)	17.6%	i	i	-8.3%	-3.0%	1.5%
CC(=O)c1ccc(NC(=O)Nc2ncn(Cc3cccc(C)c3)n2)cc1	-1.7%	i	16.4µM*	-2.7%	-1.8%	16.1%

From PubChem BioAssay
